Consider 9 compounds from PubChem BioAssay (NCATS).

Records with an inconclusive call do not appear. Active and inactive are the calls of the source. The call rests on the fitted dose curve; in most records, active means well fitted curve in the direction sought with a large enough effect; inconclusive means small, poorly fitted or top-dose-only effect, or another doubt; inactive means no such curve, though single readings can be large; an effect the other way counts as inactive or inconclusive.

Experiment [1] in a line: qHTS of pediatric cancer cell lines to identify multiple opportunities for drug repurposing: Primary screen for LAN-5 cells (AID 1347100). The essentials:
(§1)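 Cells (500-1,000/well) rested 5 h, then received compounds for 48 h; metabolically active cells were measured by CellTiter-Glo luminescence. Final concentrations spanned up to 46 µM (MIPE, 11-point) or 0.59 nM-46 µM (NPC, 8-point) in primary screens, 11-point in follow-ups.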
A general note: In qHTS, concentration-response curves come from the screen itself.

A short description of experiment [2]: qHTS of pediatric cancer cell lines to identify multiple opportunities for drug repurposing: Primary screen for BT-12 cells (AID 1347101). Further: nearly all actives have a fitted effect of over 25% in size. The essentials:
as §1

Experiment [3] can be described thus: qHTS of pediatric cancer cell lines to identify multiple opportunities for drug repurposing: Primary screen for Rh18 cells (AID 1347102). Further: nearly all actives have a fitted effect of over 65% in size. The essentials:
as §1

A short description of experiment [4]: qHTS of pediatric cancer cell lines to identify multiple opportunities for drug repurposing: Primary screen for OHS-50 cells (AID 1347103). Further: nearly all actives have a fitted effect of over 40% in size. The essentials:
as §1

Experiment [5] can be described thus: qHTS of pediatric cancer cell lines to identify multiple opportunities for drug repurposing: Primary screen for RD cells (AID 1347104). Further: nearly all actives have a fitted effect of over 55% in size. The procedure, abridged: (§2)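 Cells seeded at 500-1,000 cells/well in growth media, rested 5 hours at 37 degrees C, 5% CO2, then dosed; MIPE compounds at 11-point (from 0.78 nM) and NPC at 8-point (from 0.59 nM) final concentrations. Viability by CellTiter-Glo luminescence after 48 hours.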

A short description of experiment [6]: qHTS of pediatric cancer cell lines to identify multiple opportunities for drug repurposing: Primary screen for MG 63 (6-TG R) cells (AID 1347105). Further: nearly all actives have a fitted effect of over 50% in size. The essentials:
as §2

Experiment [7] in a line: qHTS of pediatric cancer cell lines to identify multiple opportunities for drug repurposing: Primary screen for control Hh wild type fibroblast cells (AID 1347106). Further: nearly all actives have a fitted effect of over 55% in size. The essentials:
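Viability after 48 h compound treatment at 37C, 500-1,000 cells/well, read as ATP luminescence with CellTiter-Glo. Primary screens used 11-point (MIPE, 0.78 nM-46 µM) or 8-point (NPC, 0.59 nM-46 µM) final concentrations; follow-up screens used 11-point dilutions.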

Experiment [8] in a line: qHTS of pediatric cancer cell lines to identify multiple opportunities for drug repurposing: Primary screen for Rh30 cells (AID 1347107). Further: nearly all actives have a fitted effect of over 75% in size. The essentials:
as §1

A short description of experiment [9]: qHTS of pediatric cancer cell lines to identify multiple opportunities for drug repurposing: Primary screen for Rh41 cells (AID 1347108). Further: nearly all actives have a fitted effect of over 70% in size. The essentials:
as §2

The nature of experiment [10]: qHTS of pediatric cancer cell lines to identify multiple opportunities for drug repurposing: Confirmatory screen for NB1643 cells (AID 1347109). Further: nearly all actives have a fitted effect of over 45% in size. The essentials: as §1
The nature of experiment [11]: qHTS of pediatric cancer cell lines to identify multiple opportunities for drug repurposing: Confirmatory screen for A673 cells (AID 1347110).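 Further: cells exposed to compound for 48 h before the viability read; nearly all actives have a fitted effect of over 65% in size.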 The essentials: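 Cells plated at 500-1,000/well were treated five hours later with multi-point dilutions up to 46 µM final. After two days, CellTiter-Glo was added and luminescence read.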
A short description of experiment [12]: qHTS of pediatric cancer cell lines to identify multiple opportunities for drug repurposing: Confirmatory screen for BT-12 cells (AID 1347112). Further: nearly all actives have a fitted effect of over 55% in size. The procedure, abridged: as §1
Experiment [13] can be described thus: qHTS of pediatric cancer cell lines to identify multiple opportunities for drug repurposing: Confirmatory screen for DAOY cells (AID 1347114). Further: nearly all actives have a fitted effect of over 65% in size. The essentials:
(§3)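 Viability measured as metabolically active cells via CellTiter-Glo luminescence following 48 hours of compound exposure, 11-point dilutions in confirmatory testing. 500-1,000 cells/well plated 5 hours before dosing; controls were DMSO and 2.3 µM bortezomib.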

Experiment [14] in a line: qHTS of pediatric cancer cell lines to identify multiple opportunities for drug repurposing: Confirmatory screen for SJ-GBM2 cells (AID 1347116). Further: nearly all actives have a fitted effect of over 60% in size. The essentials: as §3
A short description of experiment [15]: qHTS of pediatric cancer cell lines to identify multiple opportunities for drug repurposing: Confirmatory screen for BT-37 cells (AID 1347117). Further: nearly all actives have a fitted effect of over 55% in size. The procedure, abridged:
as §1

A short description of experiment [16]: qHTS of pediatric cancer cell lines to identify multiple opportunities for drug repurposing: Confirmatory screen for TC32 cells (AID 1347118).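 Further: cells exposed to compound for 48 h before the read; nearly all actives have a fitted effect of over 65% in size.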 The procedure, abridged:
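Luminescent CellTiter-Glo read-out of metabolically active TC32 cells after 48 h compound exposure. Primary: MIPE 11-point, 0.78 nM–46 µM; NPC 8-point, 0.59 nM–46 µM. Confirmatory: 11-point dilutions.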

The nature of experiment [17]: qHTS of pediatric cancer cell lines to identify multiple opportunities for drug repurposing: Confirmatory screen for control Hh wild type fibroblast cells (AID 1347121). Further: nearly all actives have a fitted effect of over 70% in size. The procedure, abridged: as §1
Experiment [18] is described as follows: qHTS of pediatric cancer cell lines to identify multiple opportunities for drug repurposing: Confirmatory screen for SK-N-MC cells (AID 1347111).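 Further: cells exposed to compound for 48 h before the readout; nearly all actives have a fitted effect of over 70% in size.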 The procedure, abridged:
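Seed 500-1,000 cells/well; rest 5 h at 37 degrees C. Pin-transfer compounds, 11-point titration. Incubate 48 h. Add CellTiter-Glo, 15 min RT, read luminescence.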

Experiment [19] can be described thus: qHTS of pediatric cancer cell lines to identify multiple opportunities for drug repurposing: Confirmatory screen for LAN-5 cells (AID 1347113). Further: nearly all actives have a fitted effect of over 65% in size. The essentials: as §1
Experiment [20] in a line: qHTS of pediatric cancer cell lines to identify multiple opportunities for drug repurposing: Confirmatory screen for U-2 OS cells (AID 1347122). Further: nearly all actives have a fitted effect of over 65% in size. The essentials: as §1
Potency means the concentration at half of the fitted maximal effect.

With `O=c1[nH]cnc2c1ncn2[C@H]1CC[C@@H](CO)O1`, the Potency entry in experiment [1], in experiment [2], in experiment [3], in experiment [4], in experiment [5] and in experiment [6] was “inactive” throughout. The Potency entry in [7], in experiment [8], in experiment [9], in experiment [10], in experiment [11] and in [12] was “inactive” in each case. The Potency entry in [13], in experiment [14], in experiment [15], in experiment [16] and in experiment [17] was “inactive” each time.
On to `Clc1ccc(C(c2ccc(Cl)cc2)n2cc[n+](CC(OCc3ccc(Cl)cc3Cl)c3ccc(Cl)cc3Cl)c2)cc1` (stereo not drawn), for which the Potency is 18.7 µM (active) in experiment [1]; 21.7 µM (active) in experiment [2]; 23.5 µM (active) in experiment [3]; 17.2 µM (active) in experiment [4]; 33.2 µM (active) in [5]; 23.5 µM (active) in [6]. Also, the Potency in [8] and in experiment [9] was 18.7 µM (active) in each case.
Turning to `C[C@H](NC(=O)c1sccc1OCc1ccc(Cl)cc1)c1ccccc1`, the Potency entry in experiment [1], in [3] and in experiment [7] was “inactive” throughout. Further, the Potency in experiment [2] is 19.3 µM (active); in experiment [4] it was 12.2 µM (active); in [5], 29.6 µM (active); in experiment [8] it was 18.7 µM (active); in experiment [9], 16.6 µM (active).
Consider `CNC(=O)c1ccccc1Sc1ccc2c(C=Cc3ccccn3)n[nH]c2c1`, for which the Potency in experiment [1] is 0.743 µM (active); in experiment [2] it was 19.3 µM (active); in experiment [3] it was 14.8 µM (active); in experiment [4], 21.7 µM (active). Further, the Potency entry in experiment [7] was “inactive”.
For the compound `Nc1ncnc2c1ncn2[C@@H]1O[C@@H](CO)[C@H](O)[C@H]1O`, the Potency result in experiment [1], in experiment [2], in experiment [3], in experiment [4], in experiment [5] and in experiment [6] was “inactive” in each case. Besides, the Potency result in experiment [7], in [8], in experiment [9], in [11], in experiment [18] and in [12] was “inactive” in each case. In addition, the Potency result in experiment [19], in experiment [13], in experiment [14], in experiment [15], in [16] and in experiment [20] was “inactive” in each case.
As to `O=C1c2ccccc2-[n+]2ccc3c([nH]c4ccccc43)c21`, the Potency in experiment [1] is 1.66 µM (active); in experiment [2] it was 6.85 µM (active); in [3] it was 2.35 µM (active); in experiment [4], 2.17 µM (active); in [5], 1.87 µM (active); in experiment [6] it was 2.96 µM (active). Also, the Potency is 9.35 µM (active) in experiment [7]; 4.18 µM (active) in [8]; 2.96 µM (active) in [9]; 2.08 µM (active) in [10]; 2.93 µM (active) in [11]; 2.93 µM (active) in [12]. In addition, the Potency in experiment [19] is 0.827 µM (active); in [13], 1.85 µM (active); in experiment [14], 2.61 µM (active); in experiment [15] it was 1.04 µM (active); in experiment [16] it was 1.31 µM (active); in experiment [17], 7.37 µM (active). For the same compound, the Potency in [20] is 1.17 µM (active).
As for `Cc1ccccc1C(C(=O)NC1CCCCC1)N(C(=O)Cn1ccnc1C)c1cccc(F)c1` (stereo not drawn), the Potency result in experiment [1], in experiment [2], in experiment [3], in experiment [6], in experiment [7] and in experiment [8] was “inactive” throughout.
Take `OC[C@H]1O[C@@H](Oc2cc(O)cc(C=Cc3ccc(O)cc3)c2)[C@H](O)[C@@H](O)[C@H]1O`: the Potency entry in experiment [1], in experiment [2], in experiment [3], in experiment [5], in [6] and in experiment [7] was “inactive” in each case. Besides, in experiment [8], the Potency entry is “inactive”.
With `Oc1ccc(C2CCN(c3ccnc4ccccc34)CC2)cc1O`, the Potency in [1] is 18.7 µM (active); in experiment [2], 7.69 µM (active); in [4] it was 17.2 µM (active); in experiment [10], 16.5 µM (active); in [11] it was 2.61 µM (active); in experiment [18], 18.5 µM (active). In addition, the Potency in [12] was 13.1 µM (active); in [13], 5.85 µM (active); in experiment [14], 1.17 µM (active); in experiment [16], 9.27 µM (active); in experiment [17] it was 7.37 µM (active); in experiment [20] it was 2.93 µM (active). In addition, the Potency result in experiment [3], in experiment [6] and in experiment [7] was “inactive” each time.
